PubChem BioAssay
Values joined by “and” are separate entries in the source; they are usually repeats but may differ in a detail not shown here. Equal entries are not always repeated. For some of these results: Measured potencies and affinities stand elsewhere. Active and inactive are the calls of the source.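 The calls were made as follows, unless noted: active = thallium flux through the channel raised or lowered by more than 3 SD from vehicle-only wells, actives on both sides; inactive = the rest.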

Legend:
[1] = polyglutamine-triggered caspase-3 activation inhibitors, cell-based (AID 1583); details: polyglutamine-induced caspase-3 activation, cell assay; stronger effect = higher value;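 tested at 10 µM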
[2] = suppressors of polyQ aggregation in yeast, 75Q-TubU reporter (AID 1593); details: Yeast 75Q polyglutamine aggregation reporter
[3] = rescue of polyQ-huntingtin neuronal dysfunction in worms, whole organism, C. elegans mechanosensory neurons, N-terminal huntingtin (AID 1599); details: touch response, stronger effect = higher value
[4] = inhibitors of mitochondrial cytochrome c release, biochemical, purified mitochondria (AID 1603); details: stronger effect = lower value;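 also: mouse liver mitochondria challenged with calcium chloride; signal normalized to the plate average as 100%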
[5] = inhibitors of polyQ protein aggregation (AID 1604); details: polyglutamine-induced protein aggregation inhibition assay; stronger effect = higher value; tested at 2.5 µM
[6] = enhancers of glutamate uptake in motor neurons, MN-1 cell line (AID 1612); details: MN-1 motor neuron cells, stronger effect = higher value;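 also: tested at 1 µM final; 0% = mean of DMSO vehicle wells on each plate; positive means more glutamate uptake than control and negative means less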
[7] = suppressors of polyglutamine aggregation in yeast, 75Q-TubH (AID 1616); details: S. cerevisiae 75Q-TubH polyglutamine aggregation suppression; stronger effect = higher value
[8] = hESC survival regulators, cell-based (AID 493140; call rule not given here;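 also: cells exposed to compounds for four days before counting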); details: human embryonic stem cell survival screen; stronger effect = higher value
[9] = system: Hepatitis C virus NS3 helicase; test: HCV NS3 helicase inhibitors, primary screen, biochemical, fluorescence polarization, LOPAC1280 library (AID 687035; in the data active = inhibition above about 37%); details: Purified HCV NS3 helicase, Cy5-dT15 ssDNA binding fluorescence polarization; stronger effect = higher value; concentration not given here
[10] = Cy5 fluorescence interference with SSB-bound oligo, artefact control for HCV NS3 helicase inhibitor project, biochemical, NIH Clinical Collection, E. coli SSB (AID 743268; call rule not given here)
[11] = modulation of C. elegans fzo-1 (AID 1259413; call rule not given here;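 also: fzo-1 mutant C. elegans worms in liquid wells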); details: C. elegans fzo-1 modulator screen, mean read-out; stronger effect = higher value
[12] = viability rescue of complex I mutant cybrids, primary screen, cell-based, galactose medium, ATP luminescence (AID 1645843;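 active = z-score of at least 1.8 in each of two replicates, scored against plate mean and spread of sample wells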;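 also: positive z means more ATP and so rescue of galactose-driven cybrid death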); details: complex I mutant cybrid cells, 72 h, stronger effect = higher value
[13] = liver-stage malaria parasite growth inhibition, primary screen, cell-based, HepG2, luciferase luminescence, HepG2 viability (AID 624349; in the data active = parasite load remaining mostly below about 12%, no sharp cut-off; inactive = mostly above about 10%;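 also: 100% = mean of DMSO negative control wells on the same plate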); details: P. berghei liver stage in HepG2, luciferase luminescence, concentration not given here; parasite load remaining: stronger effect = lower value; viability: measured here: HepG2 viability without parasites
F380Y/beta1 = test: modulators of BK channel variants, profiling panel, selectivity assay, cell-based, U2OS BacMam, thallium flux, beta subunits (AID 1259406); details: at 30 µM;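 also: initial slope of Thallos dye fluorescence rise after thallium is added; log ratio against the mean of 0.3% DMSO vehicle wells on the same plate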
F380Y/beta4 = test: as above; details: at 30 µM
R275C = test: as above; details: at 30 µM
R275C/beta1 = test: as above; details: at 30 µM
R275C/beta2Delta = test: as above; details: at 30 µM
R275C/beta4 = test: as above; details: at 30 µM
R275C/Slo1WT/beta2 = test: as above; details: at 30 µM

CCCCc1oc2ccccc2c1C(=O)c1cc(I)c(OCCN(CC)CC)c(I)c1
28.8%: inhibition of aggregation [5]
-1.49: score [2]
-0.303: aggregation suppression score [7]
inactive: survival [8] 3.5 | inhibition [9] 0% | fluorescence ratio [10] 0.96 | mean signal [11] 244 | z-score [12] -1.52 and -1.44 and -1.87
18.6%: inhibition [1]
0.79: cytochrome c release ratio [4]
11.2%: glutamate uptake change [6]
0.17: rescue above control [3]

C#C[C@]1(O)CC[C@H]2[C@@H]3CCC4=CC(=O)CC[C@@H]4[C@H]3CC[C@@]21CC
93.6% and 73.1% and 73.5%: viability [13]
active: log fold change Tl+ flux (F380Y/beta1) 0.149
inactive: survival [8] 3.67 | parasite load remaining [13] 51.8% and 75.6% and 14.7% | fluorescence ratio [10] 1.02 | z-score [12] 0.335 | log fold change Tl+ flux (F380Y/beta4) -0.00261 | log fold change Tl+ flux (R275C) -0.0255 | log fold change Tl+ flux (R275C/beta1) 0.00999 | log fold change Tl+ flux (R275C/beta2Delta) -0.0278 | log fold change Tl+ flux (R275C/beta4) -0.0556 | log fold change Tl+ flux (R275C/Slo1WT/beta2) -0.0344

CN(C)CCOC(c1ccccc1)c1ccccc1
1.07: aggregation suppression score [7]
15.6%: inhibition [1]
8.03%: glutamate uptake change [6]
inactive: survival [8] 14 | inhibition [9] -1% | fluorescence ratio [10] 1.02 | mean signal [11] 216 | z-score [12] -0.255 and 0.81 and 0.09 | log fold change Tl+ flux (R275C) 0.00435 | log fold change Tl+ flux (R275C/beta1) 0.00179 | log fold change Tl+ flux (R275C/beta2Delta) 0.0139
85.2%: inhibition of aggregation [5]
1.11: cytochrome c release ratio [4]
-3.14: rescue above control [3]
1.18: score [2]

C[C@]12C=CC(=O)C=C1CC[C@@H]1[C@@H]2[C@@H](O)C[C@@]2(C)[C@H]1CC[C@]2(O)C(=O)CO
inactive: survival [8] 15.8 | fluorescence ratio [10] 1.02 | z-score [12] -0.29 and 0.46 | log fold change Tl+ flux (F380Y/beta1) 0.00512 | log fold change Tl+ flux (F380Y/beta4) 0.023 | log fold change Tl+ flux (R275C) 0.0128 | log fold change Tl+ flux (R275C/beta1) 0.0311 | log fold change Tl+ flux (R275C/beta2Delta) 0.0197 | log fold change Tl+ flux (R275C/beta4) -0.0125 | log fold change Tl+ flux (R275C/Slo1WT/beta2) -0.0471

OCCN(CCO)c1nc(N2CCCCC2)c2nc(N(CCO)CCO)nc(N3CCCCC3)c2n1
1.33: aggregation suppression score [7]
1.1: cytochrome c release ratio [4]
18.2: rescue above control [3]
32%: glutamate uptake change [6]
79.2%: inhibition of aggregation [5]
inactive: survival [8] 34.4 | inhibition [9] -2% | fluorescence ratio [10] 0.96 | mean signal [11] 298
-102%: inhibition [1]
1.27: score [2]

C[C@@H]1C[C@H]2[C@@H]3CCC4=CC(=O)C=C[C@]4(C)[C@@]3(F)[C@@H](O)C[C@]2(C)[C@@]1(O)C(=O)CO
86.4% and 108%: viability [13]
inactive: parasite load remaining [13] 76.8% and 55.7% | fluorescence ratio [10] 1.05 | z-score [12] 0.135 and 0.555 | log fold change Tl+ flux (F380Y/beta1) 0.0534 | log fold change Tl+ flux (F380Y/beta4) -0.000275 | log fold change Tl+ flux (R275C) 0.0247 | log fold change Tl+ flux (R275C/beta1) 0.0605 | log fold change Tl+ flux (R275C/beta2Delta) 0.000117 | log fold change Tl+ flux (R275C/beta4) 0.0627 | log fold change Tl+ flux (R275C/Slo1WT/beta2) 0.0456

CC1(C)O[C@@H]2C[C@H]3[C@@H]4CCC5=CC(=O)C=C[C@]5(C)[C@@]4(F)[C@@H](O)C[C@]3(C)[C@]2(C(=O)CO)O1
87.8%: viability [13]
inactive: parasite load remaining [13] 89.9% | fluorescence ratio [10] 0.99 | z-score [12] 0.21 | log fold change Tl+ flux (F380Y/beta1) 0.0642 | log fold change Tl+ flux (F380Y/beta4) 0.0499 | log fold change Tl+ flux (R275C) -0.0106 | log fold change Tl+ flux (R275C/beta1) 0.0867 | log fold change Tl+ flux (R275C/beta2Delta) 0.0611 | log fold change Tl+ flux (R275C/beta4) -0.0125 | log fold change Tl+ flux (R275C/Slo1WT/beta2) -0.102

CCC(=O)O[C@]1(C(=O)CCl)[C@@H](C)C[C@H]2[C@@H]3CCC4=CC(=O)C=C[C@]4(C)[C@@]3(F)[C@@H](O)C[C@@]21C
active: log fold change Tl+ flux (F380Y/beta1) 0.254 | log fold change Tl+ flux (F380Y/beta4) 0.236 | log fold change Tl+ flux (R275C/beta1) 0.13 | log fold change Tl+ flux (R275C/beta2Delta) 0.172 | log fold change Tl+ flux (R275C/beta4) 0.386
inactive: parasite load remaining [13] 49% and 35.1% | fluorescence ratio [10] 1.01 | z-score [12] -1.34 and 0.04 | log fold change Tl+ flux (R275C) -0.00176 | log fold change Tl+ flux (R275C/Slo1WT/beta2) 0.0324
110% and 128%: viability [13]

CCN(CC)C(=S)SSC(=S)N(CC)CC
active: log fold change Tl+ flux (R275C/beta1) 0.145
inactive: survival [8] 16.9 | inhibition [9] -3% | fluorescence ratio [10] 0.98 | mean signal [11] 249 | z-score [12] -1.35 and -1.44 and -2.44 | log fold change Tl+ flux (R275C) 0.00507 | log fold change Tl+ flux (R275C/beta2Delta) 0.0247

COc1ccccc1N1CCN(CCCNc2cc(=O)n(C)c(=O)n2C)CC1
95.1% and 83.4% and 78.9%: viability [13]
inactive: survival [8] 5.83 | parasite load remaining [13] 53.4% and 119% and 80.7% | inhibition [9] -4% | fluorescence ratio [10] 0.99 | mean signal [11] 262 | z-score [12] 0.56 and 1 and -0.025 | log fold change Tl+ flux (R275C) -0.0421 | log fold change Tl+ flux (R275C/beta1) 0.0413 | log fold change Tl+ flux (R275C/beta2Delta) 0.0288

C[C@@H](O)[C@H]1C(=O)N2C(C(=O)O)=C(S[C@@H]3CN[C@H](C(=O)N(C)C)C3)[C@H](C)[C@H]12
inactive: survival [8] 4.17 | parasite load remaining [13] 81% and 101% and 24.6% | fluorescence ratio [10] 1.04 | mean signal [11] 272 | z-score [12] 1.23 | log fold change Tl+ flux (F380Y/beta1) 0.00288 | log fold change Tl+ flux (F380Y/beta4) -0.00589 | log fold change Tl+ flux (R275C) -0.0931 | log fold change Tl+ flux (R275C/beta1) -0.0201 | log fold change Tl+ flux (R275C/beta2Delta) -0.042 | log fold change Tl+ flux (R275C/beta4) 0.0148 | log fold change Tl+ flux (R275C/Slo1WT/beta2) -0.00332
74.6% and 72.6% and 92%: viability [13]
